Screening data from PubChem.
LGR2 inh = inhibitors of bursicon-induced LGR2 CRE-luciferase signal, primary screen, cell-based, HEK293, CRE-luciferase reporter, bursicon stimulation; Drosophila bursicon receptor LGR2 (rickets); bursicon-stimulated, 4 h; inhibition, % at 9.99 µM; 0.35% of 380,000 active; AID 720647, 2013;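 active means drop in luminescence signal, shown as inhibition above about 50% in the replicate tests, limit read from the data, passing the limit was not always enough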;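 further: agonist challenge used bursicon conditioned medium at about half maximal strength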
HSP90 inh = HSP90 inhibitors, primary screen, cell lysate, luminescence | Rabbit reticulocyte lysate, luciferase refolding luminescence, 3 h | inhibition, % at 5.6 µM | 0.91% of 290,000 active;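 active means inhibition above the screen-wide mean plus 3 SD, computed separately per campaign, cut at about 16% in these data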;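 further: 0% = DMSO wells and 100% = 60 µM geldanamycin wells; inhibitors lower the luminescence because luciferase stays unfolded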
SENP7 block = SENP7 protease inhibitors, primary screen, biochemical, luminescence, uHTS; Sentrin-specific protease 7 (Homo sapiens), Q9BQF6; recombinant SENP7, Z-RLRGG-aminoluciferin luminescence, 40 min; inhibition, % at 5 µM; 1.5% of 330,000 active; AID 434973, 2010;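 active means inhibition above about 50% at the single test dose, limit read from the data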;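 further: plate controls were DMSO with enzyme for no effect and no enzyme buffer wells for full effect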
SENP6 block = SENP6 protease inhibitors, primary screen, biochemical, luminescence, uHTS. Sentrin-specific protease 6 (Homo sapiens), Q9GZR1. Recombinant SENP6 catalytic domain, aminoluciferin luminescence. inhibition, % at 10 µM. 1.8% of 330,000 active. AID 2599, 2010;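 active means inhibition above about 50% at the single tested dose, limit read from the data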;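 further: plate controls were DMSO wells with enzyme for no effect and DMSO wells lacking enzyme for full effect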
Target sequence (Q9GZR1 628-1112 limits assumed): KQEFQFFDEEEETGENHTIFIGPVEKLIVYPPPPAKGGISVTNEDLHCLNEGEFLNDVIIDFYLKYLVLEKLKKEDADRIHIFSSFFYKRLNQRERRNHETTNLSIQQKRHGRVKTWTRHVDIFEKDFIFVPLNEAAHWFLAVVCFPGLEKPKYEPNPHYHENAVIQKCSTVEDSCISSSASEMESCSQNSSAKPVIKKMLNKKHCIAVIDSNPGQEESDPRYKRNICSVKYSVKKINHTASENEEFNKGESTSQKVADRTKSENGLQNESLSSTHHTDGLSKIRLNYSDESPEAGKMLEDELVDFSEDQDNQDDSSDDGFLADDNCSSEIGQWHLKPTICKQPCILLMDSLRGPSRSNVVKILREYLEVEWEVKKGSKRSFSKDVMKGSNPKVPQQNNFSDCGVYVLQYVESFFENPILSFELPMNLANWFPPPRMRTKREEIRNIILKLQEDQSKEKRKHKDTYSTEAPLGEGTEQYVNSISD
SENP8 block-1 = SENP8 protease inhibitors, primary screen, biochemical, luminescence. 1.2% of 330,000 active. purified SENP8, Z-RLRGG-aminoluciferin cleavage. inhibition, % at 10 µM; in the data active means inhibition above about 50%
Target sequence (Q96LD8 whole entry, looked up): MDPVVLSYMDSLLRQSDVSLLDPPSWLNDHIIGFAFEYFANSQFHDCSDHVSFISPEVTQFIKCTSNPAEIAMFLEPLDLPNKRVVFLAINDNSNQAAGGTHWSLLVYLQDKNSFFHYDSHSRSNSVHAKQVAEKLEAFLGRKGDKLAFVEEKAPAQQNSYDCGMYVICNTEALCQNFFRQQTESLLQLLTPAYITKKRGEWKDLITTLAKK
SENP8 block-2 = human SENP8 protease inhibitors, primary screen, biochemical, fluorescence, Nedd8 protein substrate, uHTS; Sentrin-specific protease 8 (Homo sapiens), Q96LD8; recombinant SENP8; inhibition, % at 20 µM; 0.64% of 360,000 active; in the data active means inhibition mostly above about 40%, no sharp cut-off; inactive means mostly below about 27%
SENP8 conf = SENP8 protease inhibitors, retest, confirmation, biochemical, luminescence, single concentration | shares compounds with SENP7 block | Recombinant SENP8, Z-RLRGG-aminoluciferin luminescence, 60 min | inhibition, % at 12.5 µM | 40% of 6,200 active | AID 488912, 2010;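 active means mean inhibition across replicates above about 50%, limit read from the data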
SENP6 conf = SENP6 protease inhibitors, confirmation, biochemical, luminescence, single concentration | shares compounds with SENP7 block | recombinant SENP6, Z-RLRGG-aminoluciferin luminescence | inhibition, % at 12.5 µM | 58% of 6,200 active
SENP7 conf = SENP7 protease inhibitors, retest, confirmation, biochemical, luminescence, single concentration; recombinant SENP7, Z-RLRGG-aminoluciferin luminescence, 40 min; shares compounds with SENP7 block; inhibition, % at 12.5 µM; 69% of 6,200 active
Casp3 SENP sel = caspase-3 protease inhibitors, confirmation, selectivity assay for SENP inhibitor project, biochemical, single concentration. shares compounds with SENP7 block. 60% of 6,200 active. purified caspase-3, Z-DEVD-aminoluciferin luminescence, 60 min. inhibition, % at 12.5 µM;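 active means mean inhibition above about 50%, limit read from the data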;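 further: plate controls were enzyme with DMSO for no effect and wells without caspase-3 for full effect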
Luc interf = interferes with luciferase luminescence in SENP counter-screen. Pre-incubated SENP8/Z-RLRGG-aminoluciferin, luciferase luminescence interference. inhibition, % at 12.5 µM. 39% of 6,200 active. shares compounds with SENP7 block;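 active means mean inhibition above about 50% when retested at one dose, limit read from the data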;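 further: plate controls were DMSO wells with completed reaction for no effect and substrate without enzyme for full effect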
Starred values were filed as active, the others as inactive; i = inactive; . = no result given. This is a sample that favours compounds with a hit; in the whole collection about 2.3% have one here.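 How the source made its calls, unless noted: active means mean inhibition above about 50% in the one-dose retest (limit read from the data); inactive means the rest.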

SMILES | LGR2 inh | HSP90 inh | SENP7 block | SENP6 block | SENP8 block-1 | SENP8 block-2 | SENP8 conf | SENP6 conf | SENP7 conf | Casp3 SENP sel | Luc interf
CNc1nc(N2CCc3ccccc32)ncc1F | . | -1.9 | 4.5 | 86.3* | 79.5* | -7.7 | 85.0* | 86.3* | 98.3* | 83.1* | 86.7*
Cc1c(N=Cc2nc3ccccc3[nH]2)c(=O)n(-c2ccccc2)n1C | . | 2.9 | 0.8 | -4.8 | 15.5 | 22.3 | . | . | . | . | .
C[C@@H]1CN([C@@H](C)CO)C(=O)Cc2cc(NC(=O)Cn3cnnn3)ccc2O[C@H]1CN(C)Cc1ccc(C(=O)O)cc1 | 2.4 | . | . | . | . | . | . | . | . | . | .
C[C@@H]1CCCCO[C@H](CN(C)S(=O)(=O)c2cccs2)[C@H](C)CN([C@H](C)CO)C(=O)c2cc(NS(C)(=O)=O)ccc2O1 | -16.2 | . | . | . | . | . | . | . | . | . | .
Cc1ccc(N=Nc2c(=O)[nH]n3c(=O)cc(C)[nH]c23)cc1 | . | 3.9 | 43.5 | 75.9* | 53.5* | 37.0 | -15.8 | 17.5 | 59.7* | 61.4* | 44.8
O=C(C[C@H]1CC[C@H]2[C@@H](COC[C@H](O)CN2CC2CCOCC2)O1)NCC1CC1 | -1.6 | . | . | . | . | . | . | . | . | . | .
CCC(=O)N(C)C[C@@H]1Oc2ncc(C#Cc3ccncc3)cc2C(=O)N([C@H](C)CO)C[C@@H]1C | -14.5 | . | . | . | . | . | . | . | . | . | .
O=C(CSc1ncnc2c1cnn2-c1cccc(Cl)c1)NCC1CCCO1 (stereo not drawn) | 3.2 | -2.1 | 5.6 | 88.9* | 87.4* | -20.0 | -5.2 | 26.3 | 16.7 | 45.2 | 9.7
C[C@H]1CCCCO[C@H](CN(C)Cc2ccccc2)[C@@H](C)CN([C@@H](C)CO)C(=O)c2cc(N(C)C)ccc2O1 | 4.4 | . | . | . | . | . | . | . | . | . | .
Oc1cccc2ccc(/C=C/c3c(F)cccc3Cl)nc12 | -25.3 | -4.4 | 94.1* | 95.3* | 85.3* | -33.4 | 23.2 | 60.4* | 37.0 | 63.5* | 4.3
O=C(Nc1ccc2c(c1)OCO2)c1cccc(Cl)c1 | . | -1.5 | 92.2* | 92.1* | 81.1* | 9.6 | -5.6 | 86.6* | 98.5* | 89.6* | 74.0*
O=C(NCc1ccco1)c1cc2ccc(O)cc2oc1=O | 12.9 | 14.5 | 95.6* | 98.2* | 94.6* | -406.5 | 99.2* | 100.1* | 103.4* | 99.4* | 99.0*
Clc1cccc(Cl)c1/C=C/c1nc2ccccc2[nH]1 | . | 2.6 | 93.2* | 82.1* | 88.9* | -279.8 | 94.1* | 95.7* | 101.1* | 86.9* | 76.1*
Cc1ccccc1NC(=O)c1cc(=O)c2ccccc2o1 | . | 0.5 | 1.9 | 15.9 | 4.5 | 10.8 | . | . | . | . | .
c1ccc(Nc2nc(-c3ccccn3)cs2)cc1 | . | 13.0 | 59.9* | -3.2 | 38.0 | -16.5 | 60.4* | 61.1* | 88.2* | 53.6* | 76.5*
CC(C)c1ccc(-n2nc3ccc(N)cc3n2)cc1 | . | 1.3 | 28.9 | 88.3* | 72.6* | -419.5 | 1.1 | 88.4* | 97.9* | 55.7* | 20.1
CCOC(=O)Cc1csc(N/N=C/c2ccccc2)n1 | -30.1 | 7.1 | 41.8 | 45.1 | 23.4 | -45.3 | . | . | . | . | .
CC(=O)N1[C@H](CO)[C@@H](c2ccccc2)C12CN(Cc1cc(F)ccc1F)C2 | -3.5 | . | . | . | . | . | . | . | . | . | .
Cc1nc2oc3ccc(Cl)cc3c(=O)c2cc1C(=O)O | 3.0 | -2.4 | 79.3* | 78.6* | 69.5* | -114.0 | 81.7* | 81.1* | 96.2* | 94.2* | 76.1*
C/C(=N\Nc1ccccc1[N+](=O)[O-])c1ccccc1O | -61.3 | -4.8 | 74.5* | 41.6 | 23.3 | 40.2* | 10.6 | 14.5 | 18.9 | 24.1 | 5.7
O=C(N/N=C/c1ccc(F)cc1)c1cc(-c2ccc3c(c2)OCO3)n[nH]1 | . | -0.8 | 1.5 | -1.3 | -2.3 | 9.5 | . | . | . | . | .
Cc1ccc(Cc2nc(-c3ccccn3)no2)cc1 | -3.3 | 4.6 | 13.7 | 5.9 | -4.6 | 4.0 | . | . | . | . | .
CCOCC(=O)Nc1nc(C)cc(C)n1 | 2.7 | -3.1 | -7.7 | 3.2 | 8.2 | 15.0 | . | . | . | . | .
O=C(/C(N=Nc1cccc([N+](=O)[O-])c1)=C(/O)c1ccc(Br)cc1)C(F)(F)F | . | 3.9 | 0.7 | -7.1 | -9.7 | 28.7 | . | . | . | . | .
COc1ccc(-c2ccc([C@H]3[C@H](CO)N4C(=O)CNC[C@@H]34)cc2)cc1 | -16.7 | . | . | . | . | . | . | . | . | . | .
SMILES | LGR2 inh | HSP90 inh | SENP7 block | SENP6 block | SENP8 block-1 | SENP8 block-2 | SENP8 conf | SENP6 conf | SENP7 conf | Casp3 SENP sel | Luc interf
C[C@@H]1CN([C@H](C)CO)C(=O)c2ccccc2-c2ccccc2CO[C@H]1CN(C)C(=O)CCN(C)C | 3.0 | . | . | . | . | . | . | . | . | . | .
Cc1ccc(NC(=O)c2cccc(Oc3ccc([N+](=O)[O-])cc3)c2)c(C(=O)O)c1 | 8.8 | -4.5 | 2.1 | 42.0 | 23.8 | 16.0 | . | . | . | . | .
O=C(Nc1cccc(F)c1)Nc1ccccn1 | . | -1.8 | 47.3 | 57.6* | 27.8 | 2.9 | 39.1 | 33.8 | 74.6* | 53.9* | 24.4
O=C(NCCc1ccc(Cl)cc1)c1cc2ccccn2n1 | -10.0 | -2.5 | -3.4 | -15.4 | -2.2 | 17.9 | . | . | . | . | .
C(=N\n1cnnc1)/c1nc2ccccc2[nH]1 | . | -0.5 | 11.2 | -2.9 | 2.7 | i | . | . | . | . | .
COc1cccc(-c2nnc(-c3ccccc3[N+](=O)[O-])o2)c1 | -88.1 | -0.8 | 50.0* | 30.6 | 24.5 | 12.8 | 19.0 | 29.8 | 66.9* | 47.8 | 30.8
O=C(Nc1cccc([N+](=O)[O-])c1)c1cc2ccccc2cc1O | -23.5 | -3.3 | 70.3* | 87.3* | 80.1* | 39.7 | 14.3 | 37.4 | 43.7 | 79.1* | 4.3
O=C(Nc1cccnc1)c1cc(-c2ccc(Cl)cc2Cl)on1 | -31.6 | 0.4 | 64.1* | 15.0 | -4.2 | 1.7 | 18.5 | 20.2 | 17.1 | 18.3 | 7.5
CN1CCN(C(=O)C[C@H]2C=C[C@@H](NC(=O)c3ccc4c(c3)OCO4)[C@@H](CO)O2)CC1 | 9.1 | . | . | . | . | . | . | . | . | . | .
